Coupling enz: coupling enzyme interference in Giardia aldolase counter-screen; coupling enzyme system counterscreen, AmpLite Red fluorescence; activity change, negative = inhibition, % at 58.2 µM, hits read low; 290,000 compounds, 0.67% hits; in the data active = activity change below about -30%
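Counterscreen lacking aldolase: glyceraldehyde-3-phosphate coupling-enzyme reagent preincubated 10 min at RT with compound (at 57.5 uM final), then substrate/coupling system with AmpLite Red added; fluorescence read at 525/598 nm after 20 min RT.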
ALDH1A1 block: inhibitors of human aldehyde dehydrogenase 1A1; P00352; Purified ALDH1A1, NADH fluorescence, propionaldehyde substrate; Potency, µM (series often up to 75.3 µM), for the others: top-dose activity, negative = inhibition, most hits filed as inhibitors; 220,000 compounds, 7.3% hits; AID 1030; active = well fitted inhibition curve with a large enough effect, not every such curve was filed as active; inconclusive = small, poorly fitted or top-dose-only effect, or another doubt; inactive = no such curve, though single readings can be large or run the other way;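 note: potency is the fitted concentration of half-maximal effect; plate controls were no enzyme wells and a reference inhibitor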
RGS12 GoLoco inh: inhibitors of human Gai1-RGS12 GoLoco interaction (red fluorophore); Potency, µM (top dose mostly 61.6 µM), without a hit: at the highest dose activity, negative = inhibition, most hits filed as inhibitors; AID 880; 230,000 compounds, 0.44% hits; Gai1:RGS12 GoLoco peptide FP, rhodamine, 10 min; P63096; active = well fitted inhibition curve with a large enough effect, not every such curve was filed as active; inactive = no such curve, though single readings can be large or run the other way; note: potency is the fitted concentration of half-maximal effect; nearly all actives have a fitted effect of over 30% in size
NPSR antagonist: neuropeptide S receptor (human) antagonism, cAMP; Q6W5P4; CHO-NPSR cells, cAMP TR-FRET, antagonist mode; Potency, µM (highest dose often 38.3 µM), for inactives: at the top dose activity change, negative = inhibition, hits mostly inhibitors; 220,000 compounds, 1% hits; AID 1461; note: potency is the fitted concentration of half-maximal effect; nearly all actives have a fitted effect of over 50% in size
Target sequence (Q6W5P4 whole entry, looked up): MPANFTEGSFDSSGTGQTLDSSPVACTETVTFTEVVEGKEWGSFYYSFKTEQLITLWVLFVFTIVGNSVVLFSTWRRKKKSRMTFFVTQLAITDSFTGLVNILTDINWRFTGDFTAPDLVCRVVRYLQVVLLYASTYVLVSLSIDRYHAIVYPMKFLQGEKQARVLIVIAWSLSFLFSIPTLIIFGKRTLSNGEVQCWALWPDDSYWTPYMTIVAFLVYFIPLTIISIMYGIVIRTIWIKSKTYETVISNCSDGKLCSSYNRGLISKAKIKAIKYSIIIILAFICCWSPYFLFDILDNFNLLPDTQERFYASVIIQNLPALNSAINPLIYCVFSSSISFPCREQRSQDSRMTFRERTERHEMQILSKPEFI
JMJD2E inh: blocks human JMJD2E demethylase activity; Potency, µM (series often up to 57.1 µM), inactives show top-dose activity change, negative = inhibition, hits mostly inhibitors; JMJD2E catalytic domain, FDH-coupled NADH fluorescence (FDH is formaldehyde dehydrogenase); 230,000 compounds, 1.6% hits; B2RXH2; active = well fitted inhibition curve with a large enough effect, not every such curve was filed as active; inconclusive = small, poorly fitted or top-dose-only effect, or another doubt; inactive = no such curve, though single readings can be large or run the other way;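 note: potency is the fitted concentration of half-maximal effect; 0% = wells with enzyme and -100% = buffer wells without enzyme; nearly all actives have a fitted effect of over 50% in size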
Sfp inh: Sfp phosphopantetheinyl transferase inhibition; Q9F4F7; 310,000 compounds, 3.5% hits; Biochemical Sfp PPTase activity, qHTS; Potency, µM, for inactives: largest response in the series, negative = inhibition, usual class: inhibitors;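 note: the enzyme is Sfp with the accession as filed and its product quenches rhodamine fluorescence; potency is the fitted concentration of half-maximal effect; 0% = enzyme reaction without inhibitor and -100% = no enzyme wells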
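Compounds were incubated with enzyme (final 15 nM) for 15 min at room temperature before substrate addition started the reaction. Fluorescence at 525 nm excitation, 598 nm emission was recorded immediately and after 30 minutes.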
Sfp PPTase conf: confirmation of Bacillus subtilis Sfp PPTase inhibitors. shares compounds with Sfp inh. Potency, µM (highest dose often 114 µM), for inactives: at the highest dose activity change, negative = inhibition, hits mostly inhibitors. 380 compounds, 79% hits. Sfp PPTase enzymatic assay, qHTS titration. AID 2701;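 note: potency is the fitted concentration of half-maximal effect; plate controls were uninhibited Sfp reaction for no effect and no enzyme control for full effect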
Sfp PPTase gel: Blocks Sfp PPTase activity, gel read-out; shares compounds with Sfp inh; purified Sfp, gel-based phosphopantetheinylation read-out; Potency, µM, usual class: inhibitors; 210 compounds, 20% hits; AID 2707;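 active = potency below 100 µM; inconclusive = dose-dependent response but potency above 100 µM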;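 note: band intensities scaled against SCH202676 control wells before curve fitting; potency is an IC50 for inhibitors of Sfp transfer activity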
* hit, by the source's call; ! = not confirmed by another sample; [ ] = remark or other dose. Most compounds without a hit are left out; they make up all but 8.5% or so of the library. Unless noted, calls come from the whole dose curve; as a rule, active = well fitted curve in the direction sought with a large enough effect; inconclusive = small, poorly fitted or top-dose-only effect, or another doubt; inactive = no such curve, though single readings can be large; an effect the other way counts as inactive or inconclusive. Unless noted, % is set by controls: 0 for no effect and ±100 for the full control effect.

Results for c1cncc(-c2nnc(-c3cccnc3)nn2)c1 ?
Coupling enz: -41*; ALDH1A1 block: 11µM*; RGS12 GoLoco inh: -6%; NPSR antagonist: -17%[7.67 µM]; JMJD2E inh: inconclusive; Sfp inh: 40µM*; Sfp PPTase conf: 15µM*

What do the screens show for `Cc1cc(C)nc(N2CCC(C(=O)NCc3ccccc3F)CC2)n1`?
Coupling enz: 0; ALDH1A1 block: 10%; RGS12 GoLoco inh: 8%; NPSR antagonist: 2%; JMJD2E inh: inconclusive; Sfp inh: 8%

How did O=C(O)Cn1ncc2c1-c1ccoc1CC2 do in these assays?
Coupling enz: -38*; ALDH1A1 block: -7%; RGS12 GoLoco inh: -16%; NPSR antagonist: 14%[46.1 µM]; JMJD2E inh: inconclusive; Sfp inh: 45µM*; Sfp PPTase conf: inconclusive

Results for Clc1cc(Cl)c2nc(N3CCCCC3)sc2c1 ?
Coupling enz: 2; ALDH1A1 block: 22µM*; RGS12 GoLoco inh: -18%; NPSR antagonist: -3%[46.1 µM]; JMJD2E inh: -7%; Sfp inh: 10µM*; Sfp PPTase conf: 47µM*

What do the screens show for `CCOC(=O)c1nn(-c2ccccc2C)c(=O)c2c(N)scc12`?
Coupling enz: -55*; ALDH1A1 block: 9.5µM*; RGS12 GoLoco inh: -11%; NPSR antagonist: -12%; JMJD2E inh: inconclusive; Sfp inh: 3.2µM*; Sfp PPTase conf: 15µM*

How did COc1cccc(CCC(=O)N2CCC(n3nccc3NC(=O)CC(C)C)CC2)c1 do in these assays?
Coupling enz: -1; Sfp inh: 24%

Results for O=C(NCCCn1ccnc1)c1nn2c(C(F)(F)F)cc(-c3ccc(Br)cc3)nc2c1Cl ?
Coupling enz: 1; ALDH1A1 block: 1%; RGS12 GoLoco inh: 12%; NPSR antagonist: -33%; JMJD2E inh: -1%; Sfp inh: 1.1µM*; Sfp PPTase conf: inconclusive

Results for CN1CCN(c2nc3c(c(=O)n(C)c(=O)n3C)n2CCSc2nnnn2-c2ccccc2)CC1 ?
Coupling enz: -2; RGS12 GoLoco inh: 9%; NPSR antagonist: -4%; JMJD2E inh: 1%; Sfp inh: 18%

What do the screens show for `Cc1ccccc1-n1nc(-c2ccc(N)cc2)cc1N`?
Coupling enz: 2; ALDH1A1 block: inconclusive; RGS12 GoLoco inh: -2%; NPSR antagonist: -3%[46.1 µM]; JMJD2E inh: -18%; Sfp inh: 14µM*; Sfp PPTase conf: 2%; Sfp PPTase gel: inactive

How did Cc1ccc(/C(C#N)=C\c2ccc(N3CCOCC3)o2)cc1 do in these assays?
Coupling enz: -25; ALDH1A1 block: 10µM*; RGS12 GoLoco inh: -22%; NPSR antagonist: inconclusive; JMJD2E inh: 16µM*; Sfp inh: 1.4µM*; Sfp PPTase conf: 13µM*; Sfp PPTase gel: inactive

Results for Cc1ccc(/C=C/C(=O)NCCc2ccccc2)o1 ?
Coupling enz: 5; Sfp inh: 7.9µM*; Sfp PPTase conf: 19µM*

Results for Cc1cccc(NS(=O)(=O)c2cnc(Cl)c(Br)c2)n1 ?
Coupling enz: 0; ALDH1A1 block: -6%; RGS12 GoLoco inh: -9%; NPSR antagonist: 0%; JMJD2E inh: 3%; Sfp inh: 10%

What do the screens show for `O=C(CCc1ccccc1)NC(=S)Nc1ccccc1Br`?
Coupling enz: -3; ALDH1A1 block: inconclusive; RGS12 GoLoco inh: 8%; NPSR antagonist: -53%; JMJD2E inh: -15%; Sfp inh: 2%

What do the screens show for `COc1cc(/C=C2\SC(=S)N(C(Cc3ccccc3)C(=O)O)C2=O)ccc1O` (configuration not stated)?
Coupling enz: 10; RGS12 GoLoco inh: 196%; NPSR antagonist: 3%[7.67 µM]; JMJD2E inh: 1%; Sfp inh: inconclusive

From PubChem
